# According to PubChem BioAssay (NCI):
# About 79,000 compounds went through this panel and 15% of them were active in at least one assay; those are over-represented in the sample as a whole. Unmarked numbers belong to inactive results. Active and inactive are the calls of the source. Rule as the data show it: active = growth inhibition above about 70%; inactive = the rest.
# Tests used:
# [1] = NCI Yeast Anticancer Drug Screen. Data for the rad52 strain (AID 147);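 also: 0% = growth of vehicle-treated control cultures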; settings: S. cerevisiae rad52 mutant growth inhibition, active compounds read high
# In short: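 Vehicle-treated cultures served as the reference for growth inhibition of compound-exposed yeast bearing a DNA repair mutation.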
# [2] = NCI Yeast Anticancer Drug Screen. Data for the wt1 strain (AID 149);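 also: 0% = growth of vehicle-treated wt1 cultures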; settings: S. cerevisiae wt1 strain (SPY 50644) growth inhibition, active compounds read high
# In short: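 Growth inhibition read against vehicle controls after compound exposure of the wt1 yeast strain.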
# [3] = NCI Yeast Anticancer Drug Screen. Data for the rad50EPP+ strain (AID 151);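 also: 0% = growth of vehicle-treated control cultures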; settings: S. cerevisiae rad50 mutant strain, active compounds read high
# In short: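 In this screen, rad50EPP+ yeast were exposed to compounds. Growth inhibition was scored against vehicle-treated controls.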
# [4] = NCI Yeast Anticancer Drug Screen. Data for the mgt1 strain (AID 153); settings: S. cerevisiae mgt1 mutant growth inhibition, active compounds read high
# In short: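 mgt1 strain exposed; growth vs vehicle control recorded as inhibition.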
# [5] = NCI Yeast Anticancer Drug Screen. Data for the rad50 strain (AID 155);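 also: 0% = growth of vehicle-only cultures of the same strain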; settings: S. cerevisiae rad50 strain growth inhibition, active compounds read high
# In short: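 Readout: growth inhibition relative to vehicle-treated cultures. Compound exposure was carried out in a genetically defined yeast strain deficient in DNA damage repair.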
# [6] = NCI Yeast Anticancer Drug Screen. Data for the mec2-1 strain (AID 157); settings: S. cerevisiae mec2-1 strain, active compounds read high
# In short: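 Vehicle-treated cultures served as reference for growth inhibition of compound-exposed mec2-1 yeast.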
# [7] = NCI Yeast Anticancer Drug Screen. Data for the rad14 strain (AID 159);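 also: 0% = growth of vehicle-treated control cultures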; settings: S. cerevisiae rad14 strain growth inhibition, active compounds read high
# In short: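 Growth inhibition vs vehicle controls; genetically altered yeast strain (DNA damage repair defect) treated with test compounds.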
# [8] = NCI Yeast Anticancer Drug Screen. Data for the sgs1 mgt1 strain (AID 161);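 also: 0% = growth of cultures given vehicle only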; settings: S. cerevisiae sgs1 mgt1 strain, active compounds read high
# In short: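 Mutant yeast exposed to compound; growth scored against vehicle-only wells.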
# [9] = NCI Yeast Anticancer Drug Screen. Data for the CLN2oe strain (AID 163);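 also: 0% = growth of vehicle-only control cultures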; settings: S. cerevisiae CLN2oe strain, active compounds read high
# In short: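 Inhibition relative to vehicle-treated yeast is reported. Cells: strain with genetic alteration in cell-cycle control, grown with compound.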
# [10] = NCI Yeast Anticancer Drug Screen. Data for the cln2 rad14 strain (AID 165);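 also: 0% = growth equal to vehicle treated cultures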; settings: S. cerevisiae cln2 rad14 strain, active compounds read high
# In short: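 Each compound was tested on cln2 rad14 yeast. Inhibition of growth was calculated against vehicle-exposed controls.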
# [11] = NCI Yeast Anticancer Drug Screen. Data for the bub3 strain (AID 167); settings: S. cerevisiae bub3 mutant strain, active compounds read high
# In short: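 Readout: yeast growth inhibition, expressed relative to vehicle-only wells. The test organism is a mutant strain from a panel with lesions in DNA repair or checkpoint genes.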
# [12] = NCI Yeast Anticancer Drug Screen. Data for the wt2 strain (AID 169);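 also: 0% = growth of vehicle-treated yeast cultures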; settings: S. cerevisiae wt2 strain growth inhibition, active compounds read high
# In short: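 Inhibition of yeast growth was determined after compound treatment, normalised to controls receiving only vehicle.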
# [13] = NCI Yeast Anticancer Drug Screen. Data for the mlh1 strain (AID 171);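 also: 0% = growth of vehicle-treated control cultures of the same strain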; settings: S. cerevisiae mlh1 strain growth inhibition, active compounds read high
# In short: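 Vehicle-normalised growth inhibition of a repair- or checkpoint-altered yeast strain following compound treatment.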
# [14] = NCI Yeast Anticancer Drug Screen. Data for the sgs1 strain (AID 173);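 also: 0% = growth of vehicle-only control cultures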; settings: S. cerevisiae sgs1 mutant, active compounds read high
# In short: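 Screen format: yeast with repair or checkpoint alterations, compound exposure, growth read relative to vehicle.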
# [15] = NCI Yeast Anticancer Drug Screen. Data for the mlh1 rad18 strain (AID 175); settings: S. cerevisiae mlh1 rad18 strain growth inhibition, active compounds read high
# In short: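 Vehicle-treated cultures served as the reference for growth inhibition in a yeast strain carrying DNA damage repair alterations exposed to each compound.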
# [16] = NCI Yeast Anticancer Drug Screen. Data for the rad18 strain (AID 177); settings: S. cerevisiae rad18 mutant growth inhibition, active compounds read high
# In short: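 Test articles were incubated with altered yeast defective in DNA damage repair. Results are given as inhibition of growth versus vehicle.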
# [17] = at 5.0 µM (retest, dose inferred, filed as 0.5)
# [18] = at 50.0 µM (retest, dose inferred, filed as 5.0)
compound,measurement,setting,value
CCC[CH2][Sn]([CH2]CCC)([CH2]CCC)/[C](=C/[Si](C)(C)c1ccccc1)c1ccc2c(c1)OCO2,growth inhibition,[1]; at 1.2 µM,11%
same,growth inhibition,[1]; at 3.7 µM,48%
same,growth inhibition,[1]; at 11.0 µM,92% (active)
same,growth inhibition,[1]; at 33.0 µM,90% (active)
same,growth inhibition,[1]; at 100.0 µM,87% (active)
same,growth inhibition,[2]; at 1.2 µM,3%
same,growth inhibition,[2]; at 3.7 µM,15%
same,growth inhibition,[2]; at 11.0 µM,94% (active)
same,growth inhibition,[2]; at 33.0 µM,92% (active)
same,growth inhibition,[2]; at 100.0 µM,89% (active)
same,growth inhibition,[3]; at 1.2 µM,6%
same,growth inhibition,[3]; at 3.7 µM,17%
same,growth inhibition,[3]; at 11.0 µM,33%
same,growth inhibition,[3]; at 33.0 µM,66%
same,growth inhibition,[3]; at 100.0 µM,74% (active)
same,growth inhibition,[4]; at 1.2 µM,0%
same,growth inhibition,[4]; at 3.7 µM,26%
same,growth inhibition,[4]; at 11.0 µM,95% (active)
same,growth inhibition,[4]; at 33.0 µM,92% (active)
same,growth inhibition,[4]; at 100.0 µM,93% (active)
same,growth inhibition,[5]; at 1.2 µM,13%
same,growth inhibition,[5]; at 3.7 µM,72% (active)
same,growth inhibition,[5]; [17],67%
same,growth inhibition,[5]; at 11.0 µM,89% (active)
same,growth inhibition,[5]; at 33.0 µM,87% (active)
same,growth inhibition,[5]; [18],67%
same,growth inhibition,[5]; at 50.0 µM,91.2% (active)
same,growth inhibition,[5]; at 100.0 µM,87% (active)
same,growth inhibition,[6]; at 1.2 µM,-1%
same,growth inhibition,[6]; at 3.7 µM,17%
same,growth inhibition,[6]; [17],27%
same,growth inhibition,[6]; at 11.0 µM,94% (active)
same,growth inhibition,[6]; at 33.0 µM,92% (active)
same,growth inhibition,[6]; [18],27%
same,growth inhibition,[6]; at 50.0 µM,93.7% (active)
same,growth inhibition,[6]; at 100.0 µM,91% (active)
same,growth inhibition,[7]; at 1.2 µM,1%
same,growth inhibition,[7]; at 3.7 µM,24%
same,growth inhibition,[7]; at 11.0 µM,95% (active)
same,growth inhibition,[7]; at 33.0 µM,93% (active)
same,growth inhibition,[7]; at 100.0 µM,93% (active)
same,growth inhibition,[8]; [17],75% (active)
same,growth inhibition,[8]; [18],75% (active)
same,growth inhibition,[8]; at 50.0 µM,91.8% (active)
same,growth inhibition,[9]; at 1.2 µM,-5%
same,growth inhibition,[9]; at 3.7 µM,4%
same,growth inhibition,[9]; at 11.0 µM,92% (active)
same,growth inhibition,[9]; at 33.0 µM,89% (active)
same,growth inhibition,[9]; at 100.0 µM,84% (active)
same,growth inhibition,[10]; [17],7%
same,growth inhibition,[10]; [18],7%
same,growth inhibition,[10]; at 50.0 µM,91.3% (active)
same,growth inhibition,[11]; at 1.2 µM,-2%
same,growth inhibition,[11]; at 3.7 µM,10%
same,growth inhibition,[11]; [17],14%
same,growth inhibition,[11]; at 11.0 µM,93% (active)
same,growth inhibition,[11]; at 33.0 µM,89% (active)
same,growth inhibition,[11]; [18],14%
same,growth inhibition,[11]; at 50.0 µM,92% (active)
same,growth inhibition,[11]; at 100.0 µM,89% (active)
same,growth inhibition,[12]; at 1.2 µM,0%
same,growth inhibition,[12]; at 3.7 µM,35%
same,growth inhibition,[12]; at 11.0 µM,95% (active)
same,growth inhibition,[12]; at 33.0 µM,92% (active)
same,growth inhibition,[12]; at 100.0 µM,93% (active)
same,growth inhibition,[13]; at 1.2 µM,7%
same,growth inhibition,[13]; at 3.7 µM,47%
same,growth inhibition,[13]; at 11.0 µM,93% (active)
same,growth inhibition,[13]; at 33.0 µM,92% (active)
same,growth inhibition,[13]; at 100.0 µM,91% (active)
same,growth inhibition,[14]; at 1.2 µM,1%
same,growth inhibition,[14]; at 3.7 µM,44%
same,growth inhibition,[14]; at 11.0 µM,94% (active)
same,growth inhibition,[14]; at 33.0 µM,90% (active)
same,growth inhibition,[14]; at 100.0 µM,90% (active)
same,growth inhibition,[15]; [17],44%
same,growth inhibition,[15]; [18],44%
same,growth inhibition,[15]; at 50.0 µM,89% (active)
same,growth inhibition,[16]; at 1.2 µM,25%
same,growth inhibition,[16]; at 3.7 µM,82% (active)
same,growth inhibition,[16]; at 11.0 µM,92% (active)
same,growth inhibition,[16]; at 33.0 µM,86% (active)
same,growth inhibition,[16]; at 100.0 µM,88% (active)
c1ccc2c(c1)ccn2CCc1c[nH]c2ccccc12,growth inhibition,[1]; at 1.2 µM,-35%
same,growth inhibition,[1]; at 3.7 µM,-37%
same,growth inhibition,[1]; at 11.0 µM,-20%
same,growth inhibition,[1]; at 33.0 µM,31%
same,growth inhibition,[1]; at 100.0 µM,97% (active)
same,growth inhibition,[2]; at 1.2 µM,-16%
same,growth inhibition,[2]; at 3.7 µM,-31%
same,growth inhibition,[2]; at 11.0 µM,-19%
same,growth inhibition,[2]; at 33.0 µM,21%
same,growth inhibition,[2]; at 100.0 µM,95% (active)
same,growth inhibition,[3]; at 1.2 µM,-33%
same,growth inhibition,[3]; at 3.7 µM,-5%
same,growth inhibition,[3]; at 11.0 µM,23%
same,growth inhibition,[3]; at 33.0 µM,41%
same,growth inhibition,[3]; at 100.0 µM,55%
same,growth inhibition,[4]; at 1.2 µM,-26%
same,growth inhibition,[4]; at 3.7 µM,-26%
same,growth inhibition,[4]; at 11.0 µM,-4%
same,growth inhibition,[4]; at 33.0 µM,33%
same,growth inhibition,[4]; at 100.0 µM,96% (active)
same,growth inhibition,[5]; at 1.2 µM,-20%
same,growth inhibition,[5]; at 3.7 µM,-20%
same,growth inhibition,[5]; [17],-13%
same,growth inhibition,[5]; at 11.0 µM,-5%
same,growth inhibition,[5]; at 33.0 µM,34%
same,growth inhibition,[5]; [18],48%
same,growth inhibition,[5]; at 50.0 µM,91% (active)
same,growth inhibition,[5]; at 100.0 µM,98% (active)
same,growth inhibition,[6]; at 1.2 µM,-24%
same,growth inhibition,[6]; at 3.7 µM,-23%
same,growth inhibition,[6]; [17],-5%
same,growth inhibition,[6]; at 11.0 µM,-27%
same,growth inhibition,[6]; at 33.0 µM,0%
same,growth inhibition,[6]; [18],1%
same,growth inhibition,[6]; at 50.0 µM,93.4% (active)
same,growth inhibition,[6]; at 100.0 µM,96% (active)
same,growth inhibition,[7]; at 1.2 µM,-16%
same,growth inhibition,[7]; at 3.7 µM,-29%
same,growth inhibition,[7]; at 11.0 µM,-28%
same,growth inhibition,[7]; at 33.0 µM,6%
same,growth inhibition,[7]; at 100.0 µM,97% (active)
same,growth inhibition,[8]; [17],-10%
same,growth inhibition,[8]; [18],25%
same,growth inhibition,[8]; at 50.0 µM,57.9%
same,growth inhibition,[9]; at 1.2 µM,7%
same,growth inhibition,[9]; at 3.7 µM,21%
same,growth inhibition,[9]; at 11.0 µM,12%
same,growth inhibition,[9]; at 33.0 µM,48%
same,growth inhibition,[9]; at 100.0 µM,95% (active)
same,growth inhibition,[10]; [17],-1%
same,growth inhibition,[10]; [18],52%
same,growth inhibition,[10]; at 50.0 µM,91.7% (active)
same,growth inhibition,[11]; at 1.2 µM,15%
same,growth inhibition,[11]; at 3.7 µM,18%
same,growth inhibition,[11]; [17],-19%
same,growth inhibition,[11]; at 11.0 µM,39%
same,growth inhibition,[11]; at 33.0 µM,79% (active)
same,growth inhibition,[11]; [18],70% (active)
same,growth inhibition,[11]; at 50.0 µM,89.7% (active)
same,growth inhibition,[11]; at 100.0 µM,95% (active)
same,growth inhibition,[12]; at 1.2 µM,-29%
same,growth inhibition,[12]; at 3.7 µM,-28%
same,growth inhibition,[12]; at 11.0 µM,-20%
same,growth inhibition,[12]; at 33.0 µM,20%
same,growth inhibition,[12]; at 100.0 µM,97% (active)
same,growth inhibition,[13]; at 1.2 µM,-18%
same,growth inhibition,[13]; at 3.7 µM,-14%
same,growth inhibition,[13]; at 11.0 µM,-6%
same,growth inhibition,[13]; at 33.0 µM,15%
same,growth inhibition,[13]; at 100.0 µM,97% (active)
same,growth inhibition,[14]; at 1.2 µM,-38%
same,growth inhibition,[14]; at 3.7 µM,-38%
same,growth inhibition,[14]; at 11.0 µM,-20%
same,growth inhibition,[14]; at 33.0 µM,20%
same,growth inhibition,[14]; at 100.0 µM,95% (active)
same,growth inhibition,[15]; [17],3%
same,growth inhibition,[15]; [18],51%
same,growth inhibition,[15]; at 50.0 µM,91.4% (active)
